The source of these data is PubChem BioAssay (NCATS).

Each structure is given as a SMILES string. Results filed as inconclusive are left out. Entries that show only a call come without a potency. The source made the active and inactive calls. The call rests on the fitted dose curve; in most records, active means well fitted inhibition curve with a large enough effect; inconclusive means small, poorly fitted or top-dose-only effect; inactive means flat fitted curve, though single readings scatter.
Potency means the concentration at half of the fitted maximal effect.

The subject of the experiment is astro (control astrocytes). Briefly: Drug repurposing screens with cells derived from glioblastoma tumor samples (AID 1345199). Further: nearly all actives have a fitted effect of over 40% in size. The conditions noted are these: viability, ATP luminescence, 48 h; series mostly up to 45.9 µM. In outline: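 Four patient lines of CD133+ GBM neurospheres were screened at several concentrations; hits were retested in those lines plus three slower-growing GBM lines, using 48-hour treatment and ATP-based viability.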
`C[C@](N)(Cc1ccc(O)cc1)C(=O)O`: the Potency entry was “inactive”.

Regarding `Cc1ncc([N+](=O)[O-])n1CC(O)CCl` (stereo not given), the Potency result is “inactive”.

On to `O=C1N=C(O)CN1/N=C/c1ccc(-c2ccc([N+](=O)[O-])cc2)o1`, for which the Potency entry was “inactive”.

As to `CN1CCOC(c2ccccc2)c2ccccc2C1` (stereo not given), the Potency result is “inactive”.

As to `Nc1ccc(S(=O)(=O)NC(=O)c2ccccc2)cc1`, the Potency result was “inactive”.

For the compound `CC1(C)CO[C@@H](CC(=O)O)CN1`, the Potency result was “inactive”.

`O=C(Oc1ccccc1C(=O)O)c1ccccc1O`: the Potency result is “inactive”.

For `COc1ccc2cc1Oc1cc3c(cc1OC)CC[N+](C)(C)[C@H]3Cc1ccc(cc1)Oc1c(OC)c(OC)cc3c1[C@@H](C2)[N+](C)(C)CC3`, the Potency entry is “inactive”.

`CCOC(=O)[C@H](CCc1ccccc1)N[C@@H](C)C(=O)N1C(=O)N(C)C[C@H]1C(=O)O`: the Potency result is “inactive”.

Consider `CS(=O)(=O)c1ccc([C@@H](O)[C@@H](CF)NC(=O)C(Cl)Cl)cc1`, for which the Potency entry was “inactive”.

Take `CN1CCN(C2Cc3ccccc3Sc3ccc(Cl)cc32)CC1` (stereo not given): the Potency is 22.4 µM (active).

On to `Nc1ccc(S(=O)(=O)Nc2ccc(Cl)nn2)cc1`, for which the Potency result was “inactive”.

For `CC1(C)Oc2ccc(C#N)cc2[C@@H](N2CCCC2=O)[C@@H]1O`, the Potency entry is “inactive”.

On to `COc1cc(C(=O)N2CCOCC2)cc(OC)c1OC`, for which the Potency entry is “inactive”.

For `CCCCC/C(C=O)=C\c1ccccc1`, the Potency result is “inactive”.

Take `CC(C)(C)C(=O)NCCCC(=O)O`: the Potency result was “inactive”.

For the compound `N[C@@H](CSCCCO)C(=O)O`, the Potency result is “inactive”.

For `CCN(CC)CCCC(C)Nc1c2ccc(Cl)cc2nc2ccc(OC)cc12` (stereo not given), the Potency was 20 µM (active).

Take `CC(=O)OCC(=O)[C@@]1(O)CC[C@H]2[C@@H]3CCC4=CC(=O)CC[C@]4(C)[C@H]3C(=O)C[C@@]21C`: the Potency result is “inactive”.

Turning to `Cc1cc2c(cc1S(N)(=O)=O)S(=O)(=O)CCC2`, the Potency result is “inactive”.
